Bioassay records: PubChem BioAssay, Broad Institute
Vaccinia stage: blocks a specific stage of Vaccinia orthopoxvirus infection; AID 1053133; Vaccinia-infected cells, mCherry/Venus stage reporter fluorescence; hits give low values; activity change (mCherry), % (concentration not given with the values); actives 0.01% (n = 89,000); in the data active means activity change below about -37%, passing the limit was not always enough; tested in A549 cells
* hit, by the source's call. Only a sample is shown.

SMILES	Vaccinia stage
C/C(=C\c1ccccc1)C(=O)N1CCC=CC1=O	-10
COc1ccc(CN(C)C[C@@H]2Oc3ccc(NC(=O)Nc4ccccc4)cc3CC(=O)N([C@H](C)CO)C[C@@H]2C)cc1	-11
COCC(=O)Nc1ccc2c(c1)[C@@H]1C[C@@H](CC(=O)NCc3ccccc3OC)O[C@H](CO)[C@@H]1O2	3
C[C@H]1CN([C@@H](C)CO)C(=O)Cc2cc(NC(=O)Cc3ccccc3)ccc2O[C@@H]1CN(C)Cc1ccncc1	4
O=C(NCC[C@H]1CC[C@H](NS(=O)(=O)c2ccc(Oc3ccccc3)cc2)[C@@H](CO)O1)C1CC1	-16
CCCNC(=O)N1CC2(C1)[C@@H](c1ccccc1)[C@H](CO)N2C(=O)C1CCC1	3
O=C(NCC[C@@H]1CC[C@@H](NS(=O)(=O)c2ccccc2)[C@H](CO)O1)c1cc(Cl)cc(Cl)c1	-24
CC(C)NC(=O)N(C)C[C@@H]1OCCCC[C@@H](C)Oc2ccc(N(C)C)cc2C(=O)N([C@@H](C)CO)C[C@@H]1C	19
C[C@H](CO)N1C[C@H](C)[C@@H](CN(C)C(=O)Nc2ccc(C(F)(F)F)cc2)Oc2ccc(NS(=O)(=O)c3cccs3)cc2CC1=O	4
Cc1ccccc1-c1cnc2c(c1)C(=O)N([C@H](C)CO)C[C@@H](C)[C@H](CN(C)C(=O)CN(C)C)O2	17
CC(=O)N1[C@@H](CO)[C@@H](c2ccccc2)C12CN(C(=O)c1ccc3c(c1)OCO3)C2	7
CN(C)C(=O)C[C@H]1CC[C@H]2[C@@H](COC[C@@H](O)CN2C(=O)c2ccncc2)O1	7
OC[C@@H]1Nc2ccc(-c3ccccc3)cc2[C@H]2[C@@H]1CCN2Cc1ccc(F)cc1	-27
C[C@@H]1CN([C@@H](C)CO)C(=O)c2cc(NC(=O)c3ccccc3)ccc2O[C@@H](C)CCCCO[C@@H]1CN(C)C(=O)CCC(F)(F)F	-3
COc1cccc(CNC(=O)[C@@H]2[C@@H](CO)[C@@H]3Cn4c(ccc(C5=CCCCC5)c4=O)[C@H]2N3)c1	9
C[C@@H]1CCCCO[C@H](CN(C)C(=O)Nc2ccccc2)[C@@H](C)CN([C@@H](C)CO)C(=O)c2cc(NC(=O)c3ccncc3)ccc2O1	-1
CN(C)C(=O)c1ccc(-c2cccc(-c3nc(C(=O)NCc4ccccc4)cc4c3[C@H](CCO)N([S@@](=O)C(C)(C)C)C4)c2)cc1	-24
